Measured values as given in PubChem BioAssay AID1359 (The Scripps Research Institute Molecular Screening Center, 2008).
Among all 220,000 compounds or so, about 970 (0.44%) were called active. Rule as the data show it: active = activation above about 27%; inactive = the rest. The sample as a whole holds a higher share of actives than the screen did.

The compounds below were run against Neuropeptide Y receptor type 2 (Homo sapiens) (UniProt P49146) (assay: human Y2 receptor positive modulation or activation – cell-based, primary screen (AID 1359;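 also: cells stimulated with NPY near EC25 plus isoproterenol at EC100; 0% = vehicle plus submaximal agonist and 100% = vehicle plus saturating agonist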)). Conditions: cells expressing NPY-Y2, potentiator/agonist read-out; at 3.6 µM; active compounds read high.
Chain of Neuropeptide Y receptor type 2 (Homo sapiens) (P49146 whole entry, looked up): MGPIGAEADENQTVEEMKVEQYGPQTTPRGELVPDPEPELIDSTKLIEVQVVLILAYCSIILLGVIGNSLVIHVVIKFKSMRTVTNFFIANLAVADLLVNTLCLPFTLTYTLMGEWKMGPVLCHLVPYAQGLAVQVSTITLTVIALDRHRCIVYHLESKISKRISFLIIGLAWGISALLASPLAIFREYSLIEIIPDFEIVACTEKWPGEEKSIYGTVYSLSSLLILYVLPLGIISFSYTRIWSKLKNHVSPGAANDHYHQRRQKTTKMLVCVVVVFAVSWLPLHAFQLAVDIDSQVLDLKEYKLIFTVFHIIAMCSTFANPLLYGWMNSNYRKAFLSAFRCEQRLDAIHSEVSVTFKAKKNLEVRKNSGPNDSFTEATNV
For `CC(C)COP(=O)(c1ccc(N(C)C)cc1)C(Nc1ccccc1)c1cccnc1` (configuration not stated), the activation was 4.54% (inactive). For `COc1cc(NC(=O)c2cccnc2SC)cc(OC)c1`, the activation was 6.08% (inactive). In the case of `COC(=O)c1ccc(NC(=O)Nc2ccc(C)cc2)cc1`, the activation is reported as 99.2% (active). In the case of `C#CCOCCOCCOCCNc1nc(N2CCN(C(=O)[C@H](CCC(=O)O)n3cc(C(N)CO)nn3)CC2)nc(N2CCN(C(=O)[C@H](Cc3ccc(O)cc3)n3cc(C(N)[C@H](C)CC)nn3)CC2)n1` (some centres not stated), the activation is reported as -0.84% (inactive). In the case of `Cc1ccc(CNC(=O)Cn2c(=O)c3sccc3n(Cc3cccc([N+](=O)[O-])c3)c2=O)cc1`, the activation is reported as 5.29% (inactive). `COc1ccccc1NC(=S)N1CCC(NC(=O)C23CC4CC(CC(C4)C2)C3)CC1` was tested, and the activation was 1.71% (inactive). In the case of `CC(=O)c1c(C)[nH]c(=S)c(C#N)c1-c1ccc(F)cc1`, the activation is reported as -13.5% (inactive). `CCNS(=O)(=O)c1ccc(NC(=O)Nc2cccc(C(F)(F)F)c2)cc1` was tested, and the activation was 24.5% (inactive). `COc1ccc(C2c3c(C)nn(-c4ccccc4)c3NC(=O)N2c2ccccc2)cc1` (configuration not stated) was tested, and the activation was 11.1% (inactive). For `CCCN(CC(=O)Nc1ccccc1C)C(=O)c1cc(=O)[nH]c2ccccc12`, the activation was -12.5% (inactive). For `CC(C)(C)CC(C)(C)NCC(O)COCCOc1ccc(Br)cc1` (configuration not stated), the activation was -6.14% (inactive). `Cc1ccccc1-n1nnc2c(=O)oc3ccccc3c21` was tested, and the activation was 32.7% (active). `CC(=O)c1c(-c2ccccc2)c2ccccc2[nH]c1=O` was tested, and the activation was 6.99% (inactive). In the case of `Cc1nn(-c2ccc([N+](=O)[O-])cc2)c(N)c1-c1ccccc1`, the activation is reported as 8.55% (inactive). For `COc1cccc(NC(=S)NC(=O)c2c(Cl)c(C)nn2C)c1`, the activation was -1.69% (inactive). In the case of `O=C(Nc1cccc(S(=O)(=O)N2CCCCC2)c1)c1ccc2c(c1)OCO2`, the activation is reported as 1.87% (inactive). For `CC(=O)NCC(O)c1ccc([N+](=O)[O-])cc1` (configuration not stated), the activation was 7.64% (inactive). In the case of `Cc1coc2c(O)cc3c(c12)OC1(N2CCCCC2)C(=O)NCCCC31` (configuration not stated), the activation is reported as 93% (active). For `Cn1c(=O)c(Sc2ccc(Cl)cc2)c(O)c2ccccc21`, the activation was -8.34% (inactive). With `C/C=C/C=C/C(=O)OCC(=O)Nc1ccc(Cl)cc1` the activation was -15.7% (inactive). `Cc1cccc(NC(=O)CN2C(=O)CNC2=O)c1` was tested, and the activation was -5.86% (inactive). In the case of `CCN(CC)CC(=O)c1c[nH]c2ccc(OC)cc12`, the activation is reported as 0.4% (inactive). For `O=C(Cn1nnc(N2CCCCC2)n1)c1ccc(Cl)c(Cl)c1`, the activation was 19% (inactive). With `O=C(Nc1nc2ccc([N+](=O)[O-])cc2s1)c1ccncc1` the activation was 17.8% (inactive). For `O=C(NC(=S)Nc1cccc2c(O)cccc12)c1cccc(Br)c1`, the activation was -15.3% (inactive). For `CN(C)c1ccc(CNC2C3CC4CC(C3)CC2C4)cc1` (configuration not stated), the activation was 31.8% (active). With `Cc1c(C(=O)NCCCc2ccccc2)cccc1[N+](=O)[O-]` the activation was 2.52% (inactive).
